Results filed as inconclusive are left out. Entries that show only a call come without a potency. Values without a mark were called inactive. Activity calls are given as the source filed them. Calls follow the shape of the dose curve; as a rule, active = well fitted activation curve with a large enough effect in the signal ratio in the repeat runs (not every such curve was filed as active); inconclusive = weak or mixed curves; inactive = flat fitted curve, though single readings scatter; the % refers to the signal ratio.
Experiment: p53 small molecule agonists, cell-based qHTS assay (AID 1963582)
Conditions: HCT-116 p53RE-bla reporter, beta-lactamase FRET ratio, 16 h; series mostly up to 66 µM
Description: National Center for Advancing Translational Sciences [NCATS]
Division of Preclinical Innovation [DPI]
U.S. Environmental Protection Agency [EPA]
National Institutes of Environmental Health Sciences [NIEHS]
National Toxicology Program [NTP]
U.S. Food and Drug Administration [FDA]
p53, a tumor suppressor protein, is activated following cellular insult, including DNA damage and other cellular stresses. The activation of p53 regulates cell fate by inducing DNA repair, cell cycle arrest, apoptosis, or cellular senescence. The activation of p53, therefore, is a good indicator of DNA damage and other cellular stresses. […] The activation of the reporter gene under culture conditions can be detected by fluorescence intensity. This cell line was used to screen the Tox21 10K compound library in a 1536-well plate format and to identify agonists that activate the p53 signaling pathway.
Tox21 Assay Protocol Summary:
The p53RE-bla cells were dispensed at 4,000 cells/5 ul/well in 1536-well black wall/clear bottom plates using a Multidrop dispenser. After the assay plates were incubated at a 37 C/5% CO2 incubator for 5 hours, 23 nL of compounds dissolved in DMSO, positive controls or DMSO only was transferred to the assay plate by a pin tool. The plates were incubated at 37 C for 16 hours. After 1 uL of LiveBLAzerTM B/G FRET substrate was added using a Flying Reagent Dispenser, the plates were incubated at room temperature for 2 hours, and fluorescence intensity was measured by an Envision plate reader.

| SMILES | Potency | activation |
| --- | --- | --- |
| O=C(O)CNC(=O)c1ccc([N+](=O)[O-])cc1 | inactive | – |
| Oc1c(I)cc(I)c2cccnc12 | inactive | – |
| Cc1ncc([N+](=O)[O-])n1CC(C)O (stereo not given) | inactive | – |
| C=C[Si](C)(C)O[Si](C)(C)C=C | inactive | – |
| COc1cc(NS(=O)(=O)c2ccc(N)cc2)nc(OC)n1 | inactive | – |
| CCC(C=O)CC | inactive | – |
| CN1C(=O)CC(c2ccccc2)C1=O (stereo not given) | inactive | – |
| Cc1cc(C)c(NC(=O)CN(CC(=O)O)CC(=O)O)c(C)c1Br | inactive | – |
| Cc1nc(-c2ccc(Cl)cc2)oc1COC(C)(C)C(=O)O | inactive | – |
| O=C1Nc2cc(Cl)ccc2Oc2ccccc21 | inactive | – |
| Cc1cccc(C)c1NC(=O)c1ccc(N)cc1 | inactive | – |
| Nc1nc2c(ncn2COCCO)c(=O)[nH]1 | inactive | – |
| CN(Cc1cc(Br)cc(Br)c1N)C1CCCCC1 | inactive | – |
| COc1ccccc1N1CCN(CCCNc2cc(=O)n(C)c(=O)n2C)CC1 | inactive | – |
| CC1=CC(=O)CC(C)(C)C1=O | inactive | – |
| CNC(=O)c1cnn(-c2nc(N)c3ncn([C@@H]4O[C@H](CO)[C@@H](O)[C@H]4O)c3n2)c1 | inactive | – |
| CC[C@@H](N)CO | inactive | – |
| Cc1cccc(C)c1NC(=O)c1ccccc1C(=O)O | inactive | – |
| C[C@H]1C[C@H]2[C@@H]3CCC4=CC(=O)C=C[C@]4(C)[C@H]3C(=O)C[C@]2(C)[C@@]1(O)C(=O)CO | inactive | – |
| CN1CC(=O)N/C1=N/C(=O)Nc1cccc(Cl)c1 | inactive | – |

| SMILES | Potency | activation |
| --- | --- | --- |
| CCn1cc(C(=O)O)c(=O)c2cnc(N3CCCC3)nc21 | – | 1.25% [at 5.99 µM] |
| CN(C)CCN(Cc1ccc(Cl)cc1)c1ccccn1 | inactive | – |
| O=C(OCCCCCCOC(=O)c1ccccc1)c1ccccc1 | inactive | – |
| C=CCCCC | inactive | – |
| COC(=O)CCCC(=O)O | inactive | – |
| CO[Si](CCCNc1ccccc1)(OC)OC | inactive | – |
| Nc1ccc(F)c([N+](=O)[O-])c1 | inactive | – |
| Cc1ccc(=O)n(-c2ccccc2)c1 | inactive | – |
| COc1cc(S(=O)(=O)O)c(C)cc1N=Nc1c(O)ccc2cc(S(=O)(=O)O)ccc12 | inactive | – |
| Cc1ccsc1/C=C/C1=NCCCN1C | inactive | – |
| CCOC(=O)COC(=O)c1ccccc1C(=O)OCC | inactive | – |
| O=C(O)/C=C/c1ccc(/C=C/C(=O)O)cc1 | inactive | – |
| COCCO | inactive | – |
| CC1CC(C)C(=O)C1=O (stereo not given) | inactive | – |
| COc1c(N2C[C@@H]3CCCN[C@@H]3C2)c(F)cc2c(=O)c(C(=O)O)cn(C3CC3)c12 | inactive | – |
| CCC(CC)(CC(=O)Nc1cccc(/C=C/c2nc(C3CCC3)cs2)c1)C(=O)O | inactive | – |
| C=CCCCCCCCCC(=O)OCC | inactive | – |
| CC(=O)Nc1ccc(C)cc1C | inactive | – |
| O=C(CCCCC(=O)Nc1c(I)cc(I)c(C(=O)O)c1I)Nc1c(I)cc(I)c(C(=O)O)c1I | inactive | – |
| CCCCNc1ccc(NCCCC)c2c1C(=O)c1ccccc1C2=O | – | 7.46% [at 13.5 µM] |

— PubChem BioAssay (Tox21)
